Inconclusive results are not listed. A call without a number means that no potency is given here. A number with no mark means an inactive call. Active and inactive are the calls of the source. Calls come from the whole dose curve; as a rule, active = well fitted curve in the direction sought with a large enough effect; inconclusive = small, poorly fitted or top-dose-only effect, or another doubt; inactive = no such curve, though single readings can be large; an effect the other way counts as inactive or inconclusive.
Columns and labels:
[1] = biological target: Aldehyde dehydrogenase, mitochondrial (Homo sapiens) (UniProt P05091); assay: qHTS for Inhibitors of the Aldehyde Dehydrogenase Family (ALDH2) Primary screen (AID 2061308); note: nearly all actives have a fitted effect of over 55% in size
[2] = biological target: Retinal dehydrogenase 2 (Homo sapiens) (UniProt O94788); assay: qHTS for Inhibitors of the Aldehyde Dehydrogenase Family (ALDH1A2) Confirmation screens (AID 2061314); note: nearly all actives have a fitted effect of over 65% in size; note: potency is the fitted concentration of half-maximal effect
[3] = biological target: Retinaldehyde dehydrogenase 3 (Homo sapiens) (UniProt P47895); assay: qHTS for Inhibitors of the Aldehyde Dehydrogenase Family (ALDH1A3) Primary screen (AID 2061315)
[4] = biological target: Aldehyde dehydrogenase 1A1 (Homo sapiens) (UniProt P00352); assay: qHTS for Inhibitors of the Aldehyde Dehydrogenase Family (ALDH1A1) Confirmatory screens (AID 2061316); note: nearly all actives have a fitted effect of over 65% in size; note: potency is the fitted concentration of half-maximal effect

Compound | Potency [1] | Potency [2] | Potency [3] | Potency [4]
CC(C)(C)OC(=O)N1CCN(c2ccc(NCc3ccc(-c4ccc(C#N)cc4)nc3)cc2)CC1 | inactive | inactive | inactive | 15.9 µM (active)
NC(=O)C1CCN(c2nc(-c3cccc(N)c3)cs2)CC1 | inactive |  | inactive | 
Cc1nc(-c2ccccc2C(C)C)nc(NCc2ccc(-c3cccnc3)cc2)c1C | inactive |  | inactive | 
Cc1c(P(=S)(c2ccccc2)c2ccccc2)c2ccccc2n1C(=O)Cc1ccccc1 | inactive |  | inactive | 
CCCn1c(-c2ccc(F)cc2)nc2c(N(C)CCN(C)C)nc(C)nc21 | inactive |  | inactive | 
CN1CCN(c2cccc(Nc3nn4c(=O)c5ccc(N(C)C)cc5nc4s3)c2)CC1 | inactive | 14.2 µM (active) |  | 11.3 µM (active)
COc1cc([C@H]2O[C@H](c3cc(OC)c4c(c3)OCO4)[C@H](C)[C@H]2C)cc(OC)c1OC | inactive |  | inactive | 
Cc1cc(C)nc(NC(=S)N2CCN(c3ccc(Cl)c(Cl)c3)CC2)c1 | inactive |  | inactive | 
COc1ccc(S(=O)(=O)Nc2cc(OC)cc3cccnc23)cc1 | inactive | 1.42 µM (active) |  | inactive
c1nc(NCc2ccoc2)c2cc(-c3ccc4c(c3)OCO4)ccc2n1 | inactive |  | inactive | 
COc1cc(C(=O)OC[C@@]2(O)CO[C@@H](O[C@H]3[C@H](Oc4ccc(O)cc4)O[C@H](CO)[C@@H](O)[C@@H]3O)[C@@H]2O)cc(OC)c1O | inactive |  | inactive | 
CCC(C(=O)NC(=O)NC(C)=O)c1ccccc1 (centres undefined) | inactive |  | inactive | 
CC(O)c1ccc(-c2ccc3ncnc(NCCc4cnc[nH]4)c3c2)o1 (centres undefined) | inactive |  | inactive | 
C=C1C(=O)OC2/C=C(/C)C3=CC(=O)C(C)(CC(OC(=O)/C(C)=C/COC(C)=O)C12)O3 (centres undefined) | inactive |  | inactive | 
Cc1cccc(C2N=C(Nc3nc4ccccc4o3)NC3=C2C(=O)CCC3)c1 (centres undefined) | inactive |  | inactive | 
COc1cc(O)c(C(CC(=O)N2CCCC(COc3ccc(F)cc3)C2)c2ccc3c(c2)OCO3)c(OC)c1 (centres undefined) | inactive |  | inactive | 
Cc1ccnc(NC(=S)N2CCc3ccccc3C2)c1 | inactive |  | inactive | 
O=S(=O)(Nc1cnc2ccccc2c1)c1ccc(NCc2ccc(Br)cc2O)cc1 | inactive |  | inactive | 
Cc1cc2c(s1)c1cnn(Cc3ccc(C)c(F)c3)c(=O)c1n2C | inactive |  | inactive | 
C/C=C1\[C@H](O[C@@H]2O[C@H](CO)[C@@H](O)[C@H](O)[C@H]2O)OC=C(C(=O)OCCc2ccc(O)cc2)[C@H]1CC(=O)OCCc1ccc(O)cc1 | inactive |  | inactive | 
COc1ccccc1C1=Nn2c(nnc2-c2ccccc2OC)SC1 | inactive |  | inactive | 
COc1cccc(NC(=S)N2CCN(c3ccc(C(F)(F)F)cc3[N+](=O)[O-])CC2)n1 | inactive |  | inactive | 
CCC1C(=O)N(C)c2cnc(Nc3ccc(C(=O)NC4CCN(C)CC4)cc3OC)nc2N1C1CCCC1 (centres undefined) | inactive |  | inactive | 

Compound | Potency [1] | Potency [2] | Potency [3] | Potency [4]
Nc1cccc(-c2ccc(NC(=O)c3cccs3)cn2)c1 | inactive |  | inactive | 
O=C(/C=C/c1ccccc1)OCC1=CC[C@@H]2C(C(=O)O)=CO[C@@H](O[C@@H]3O[C@H](CO)[C@@H](O)[C@H](O)[C@H]3O)[C@H]12 | inactive |  | inactive | 
N#CC1=C(NC=NCc2ccccc2)Oc2ccc3ccccc3c2C1c1ccccc1 (centres undefined) | inactive |  | inactive | 
O=C(Nc1cccc(C(=O)O)c1)Nc1nnc(-c2ccncc2)s1 | inactive |  | inactive | 
O=C(N/C=C/c1ccccc1)c1cccc([S+](=O)([O-])Nc2ccccc2F)c1 | inactive |  | inactive | 
CCOC(=O)c1cnc2ccc(-c3cncc(NS(=O)(=O)c4ccccc4)c3)cn12 | inactive |  | inactive | 
COc1ccccc1CNc1ccc(S(=O)(=O)Nc2nccs2)cc1 | inactive |  | inactive | 
O=S(=O)(c1ccc2c(c1)OCCO2)N1CCN(S(=O)(=O)c2ccco2)CC1 | inactive |  | inactive | 
O=S1(=O)N=C(Oc2ccccc2-c2ccccc2)c2ccccc21 | inactive |  | inactive | 
Cc1cc(C)nc(NC(=S)N2CCN(c3cccc(S(C)=O)c3)CC2)c1 (centres undefined) | inactive |  | inactive | 
CC(C)CCn1c(CN2CCN(C(=O)C(C)C)CC2)nc2c1c(=O)n(C)c(=O)n2C | inactive |  | inactive | 
O=C1CCc2cc(S(=O)(=O)Nc3cccc(B(O)O)c3)ccc2N1 | inactive |  | inactive | 
Fc1cnc(-c2ccccc2C(F)F)nc1NCC1CCN(c2cnccn2)C1 (centres undefined) | inactive |  | inactive | 
COc1ccc(CN(Cc2ccccc2)S(=O)(=O)c2ccccc2)cc1COc1ccc(NC(C)=O)cc1 | inactive |  | inactive | 
O=C(NCCc1ccc(OCC(F)(F)F)c(OCC(F)(F)F)c1)c1cc2sccc2n1Cc1ccccc1 | inactive |  | inactive | 
Cc1cc(C)nc(NC(=S)N2CCN(c3nccs3)CC2)c1 | inactive |  | inactive | 
COc1ccc(C2Nc3ccccc3C(=O)N2Cc2ccccn2)cc1COc1c(C)cccc1C (centres undefined) | inactive |  | inactive | 
CN1CCC(c2cn(C)c3ccc(OS(=O)(=O)c4c(F)cccc4F)cc23)CC1 | inactive |  | inactive | 
Cc1cnc(-c2ccccc2C(C)C)nc1NCc1ccc(-c2ccc(F)nc2)cc1 | inactive |  | inactive | 
CC(=O)/C=C/[C@H]1[C@](C)(O)[C@@H](O)[C@H](O)C2C(C)(C)CCC[C@@]21C (some centres undefined) | inactive |  | inactive | 
O=C(CNC(=O)c1ccccc1Cl)OC(C(=O)Nc1cc(C(F)(F)F)ccc1Cl)c1ccccc1 (centres undefined) | inactive |  | inactive | 
COc1ccc(C2c3c(n(CCc4ccccc4)cnc3=N)Oc3ccc4ccccc4c32)cc1OC (centres undefined) | inactive |  | inactive | 

From PubChem BioAssay (NCATS)
